From PubChem BioAssay (NCATS)
Results filed as inconclusive are left out. Unmarked numbers belong to inactive results. Activity calls are given as the source filed them. The call rests on the fitted dose curve; in most records, active means well fitted inhibition curve with a large enough effect; inconclusive means small, poorly fitted or top-dose-only effect; inactive means no such curve, though single readings can be large or run the other way.

Assay: BET inhibitor-based combinations targeting novel dependencies in MECOM-rearranged (r) AML: SET-2 cell line (AID 2202231); further: nearly all actives have a fitted effect of over 35% in size
Settings: SET-2 AML cells viability, CellTiter-Glo luminescence, 48 h; viability: hits give low values, series mostly up to about 46 µM
From the text: Ecotropic viral insertion site 1 (EVI1) is located on chromosome 3q26.2 as part of the MECOM (MDS and EVI1 complex) locus. Under normal hematopoiesis, EVI1 is a regulator of hematopoietic stem cell maintenance and self-renewal and EVI1 levels decrease as the cells differentiate. In approximately 5-10% of de novo acute myeloid leukemia (AML) EVI1 is aberrantly expressed, including Chromosomal inv(3)(q21;q26.2) or t(3;3)(q21;q26.2) alterations (MECOM-r) that account for about 50% of AML with EVI1 overexpression 31. AMLs with high levels of EVI1 have a poor prognosis and an overall survival time averaging between 10-14 months. EVI1 overexpression confers resistance in leukemia cells, highlighting the need to develop new targeted therapies for EVI1 overexpressing AMLs.
Here, we performed an unbiased chemical drug screening by evaluating the single agent activity of a collection of 2,480 oncology-focused, approved and investigational drugs (NCATS Mechanism Interrogation Plates, MIPE v5.0) against a panel of seven AML cell lines. These included four MECOM-r cell-lines (AML-191, AML-194, UCSD-AML1 and HNT-34) and three non-MECOM-r AMLs (MV4-11, OCI-AML3 and SET-2). Exploiting the mechanistic redundancy built in the library, we identified target-level sensitivities in MECOM-r AML cells and relative activity as compared to other AML subtypes.
A collection of 2480 mechanistically annotated dugs (MIPE v5.0) was used to screen four 3q26.2 rearranged AML cell lines and three non-3q26.2 rearranged AML cell lines. This library purposely exploits redundancy by including multiple inhibitors of key onco-targets, while simultaneously encompassing mechanistic diversity, targeting more than 800 distinct mechanisms of action. Briefly, cells were seeded in 5 uL of growth media using a Multidrop Combi dispenser into 1536 well white polystyrene tissue culture treated plates (Corning) at a density of 500cells/well. For each cell-line, for each of the 2480 drugs in MIPE v5.0 library, an 11-point dose curve was generated via a 1536 pin-tool. Plates were incubated for 48 hr at standard incubator conditions, covered by a stainless steel gasketed lid to prevent evaporation. Cell viability was determined by luminescence based, Cell Titer Glo assay (Promega). In detail, 3 uL of Cell Titer Glo were added to each well and plates were incubated at room temperature for 15 min with a stainless-steel lid in place. Luminescence readings were taken using a Viewlux (PerkinElmer) with a 2 s exposure time per plate. Compound dose-response curves were normalized to DMSO and empty well controls on each plate. Quantitative drug activity data from dose-response curves was determined utilizing area Under the Curve (AUC) and Z-transformed AUC (Z-AUC, a mean-centering transformation applied to each individual cell-line screened).
Potency means the concentration at half of the fitted maximal effect.

Structure (SMILES) | viability | Potency
CC1Cc2ccccc2N1C(=O)Cc1nc(N2CCOCC2)cc(=O)[nH]1 (stereo not given) | 99.9% | 
C[C@H](NC(=O)CCC(F)(F)F)C(=O)N[C@@H]1C(=O)N(CCO)c2ncccc2-c2ccccc21 | 95.9% | 
CCCC1(CCC)CCC2(CCN(CCCN(CC)CC)C2)CC1 |  | 5.9 µM (active)
Cc1ccc(S(=O)(=O)Nc2cc(C(F)(F)F)ccc2C(=O)Nc2nc(-c3ccccc3)cs2)cc1 |  | 14.8 µM (active)
COc1cc([C@@H]2c3cc4c(cc3[C@@H](O[C@@H]3O[C@@H]5CO[C@@H](C)O[C@@H]5[C@H](O)[C@@H]3O)[C@H]3COC(=O)[C@H]23)OCO4)cc(OC)c1O |  | 5.25 µM (active)
O=C(O)C1=CO[C@@H](O[C@@H]2O[C@H](CO)[C@@H](O)[C@H](O)[C@H]2O)[C@@H]2C(CO)=CC[C@H]12 | 118% | 
O=C1Nc2nc(-c3c(O)cccc3OCC3CC3)cc([C@@H]3CCCNC3)c2CO1 |  | 20.9 µM (active)
C[C@@]12C(=O)OC(=O)[C@]1(C)[C@H]1CC[C@@H]2O1 |  | 4.17 µM (active)
Cn1cc(/C=C/C(=O)c2cccc(F)c2)cc1/C=C/C(=O)NO |  | 1.48 µM (active)
Nc1nccn2c(C3CCC(C(=O)O)CC3)nc(-c3cc4cccc(Cl)c4[nH]3)c12 (stereo not given) |  | 7.42 µM (active)
Fc1cccc(-n2cnc3c(NCc4nc5c(F)c(F)ccc5[nH]4)nc(N4CCOCC4)nc32)c1 |  | 0.372 µM (active)
COc1ccc(S(=O)(=O)N2CCc3cccc(-c4ccncc4)c32)cc1 |  | 1.66 µM (active)
O=C(NCc1ccccc1)[C@H](Cc1ccccc1)NC(=O)[C@H]1O[C@@H]1C(=O)NCCc1ccc(O)cc1 | 105% | 
COc1ccc(S(=O)(=O)N[C@@H](CNc2nc(C)nc(N3CCC(c4ccc5c(n4)NCCC5)CC3)c2C)C(=O)O)cc1 | 111% | 
COC1=C(OC)C(=O)C(C/C=C(\C)CC/C=C(\C)CC/C=C(\C)CC/C=C(/C)CC/C=C(\C)CC/C=C(\C)CC/C=C(\C)CC/C=C(\C)CC/C=C(\C)CCC=C(C)C)=C(C)C1=O | 117% | 
Cc1cc(C(=O)NOCCO)c(Nc2ccc(I)cc2F)n(C)c1=O | 96.3% | 
CC(=O)NCCCS(=O)(=O)O | 115% | 
CCC(=O)NS(=O)(=O)c1ccc(-c2c(-c3ccccc3)noc2C)cc1 | 114% | 
C/C=C1\NC(=O)[C@H]2CSSCC/C=C\[C@H](CC(=O)N[C@H](C(C)C)C(=O)N2)OC(=O)[C@H](C(C)C)NC1=O |  | 0.0295 µM (active)
COc1cc(Nc2ncc(F)c(Nc3ccc4c(n3)N(COP(=O)(O)O)C(=O)C(C)(C)O4)n2)cc(OC)c1OC |  | 13.2 µM (active)

Structure (SMILES) | viability | Potency
COc1ccc([C@@H](O)[C@@H](C)Oc2ccc([C@H]3O[C@H](c4ccc(O[C@H](C)[C@H](O)c5ccc(OC)c(OC)c5)c(OC)c4)[C@H](C)[C@H]3C)cc2OC)cc1OC |  | 13.2 µM (active)
C=CC(=O)N1CCc2ccc(-n3c(=O)ccc4cnc5ccc(-c6cnn(C)c6)cc5c43)cc21 |  | 0.456 µM (active)
COc1ccnc(CS(=O)c2nc3ccc(OC(F)F)cc3[nH]2)c1OC (stereo not given) | 114% | 
CON(C)C(=O)N1N=C(c2cc(F)ccc2F)S[C@@]1(CCCN)c1ccccc1 |  | 0.0295 µM (active)
O=C(N[C@@H](c1ccccc1)[C@@H]1CCCCN1)c1cccc(C(F)(F)F)c1Cl |  | 1.18 µM (active)
CC[C@H](C)C(=O)O[C@H]1C[C@H](O)C=C2C=C[C@H](C)[C@H](CC[C@@H](O)C[C@@H](O)CC(=O)O)[C@H]21 | 113% | 
C=CCc1cccc(/C=N/NC(=O)CN2CCN(Cc3ccccc3)CC2)c1O |  | 20.9 µM (active)
Cc1[nH]c2ccccc2c1CCNCc1ccc(/C=C/C(=O)NO)cc1 |  | 0.0833 µM (active)
COC(=O)[C@H]1[C@@H](O)[C@@]2(O)c3c(OC)cc(O[C@@H]4O[C@@H]([C@@H](O)CO)CO[C@H]4OC)cc3O[C@@]2(c2ccc(OC)cc2)[C@@H]1c1ccccc1 | 77.8% | 
Nc1ccn([C@@H]2O[C@H](CO)[C@@H](O)C2O)c(=O)n1 (stereo not given in full) |  | 0.332 µM (active)
O=C(Nc1ccccc1)Nc1ccc(-c2ccc(C(=O)[C@@H]3CCC[C@H]3C(=O)O)cc2)cc1 | 105% | 
C[C@@H](C(=O)Nc1ccc(Cl)cc1)C1CCC(c2ccnc3ccc(F)cc23)CC1 (stereo not given in full) |  | 16.6 µM (active)
CN(C)C(=O)COC(=O)Cc1ccc(OC(=O)c2ccc(N=C(N)N)cc2)cc1 | 115% | 
COc1ccc([C@@H]2CC(=O)c3c(O)cc(O[C@@H]4O[C@H](CO[C@@H]5O[C@@H](C)[C@H](O)[C@@H](O)[C@H]5O)[C@@H](O)[C@H](O)[C@H]4O)cc3O2)cc1O | 119% | 
O=C1CC[C@H](N2Cc3c(OCc4ccc(CN5CCOCC5)cc4)cccc3C2=O)C(=O)N1 | 102% | 
O=C([O-])C[O-].[Pt+2] | 115% | 
CC[C@@]1(O)C[C@H](O[C@H]2C[C@H](N(C)C)[C@H](O[C@H]3C[C@H](O)[C@H](O[C@H]4CCC(=O)[C@H](C)O4)[C@H](C)O3)[C@H](C)O2)c2c(cc3c(c2O)C(=O)c2c(O)cccc2C3=O)[C@@H]1C(=O)OC |  | 3.72 µM (active)
O=C(NO)c1cnc(N2C[C@H]3C[C@@H]2CN3c2cc(C(F)(F)F)ccn2)nc1 |  | 2.35 µM (active)
CC(=NNC(=O)c1cccc(S(=O)(=O)N2CCOCC2)c1)c1cc(Cl)ccc1O |  | 6.61 µM (active)
CC(C)(C)C(=O)N1N=CC[C@H]1c1ccccc1 | 112% | 
